Screening results (PubChem BioAssay)
Hits are enriched below; roughly 2.4% of the tested compounds scored in any of these assays.
D2 PAM-1: HTS Assay for Positive Allosteric Modulators of the Human D2 Dopamine Receptor: Primary Screen for Potentiators; D(2) dopamine receptor (Homo sapiens), P14416; HEK293 T-REx D2, calcium flux, EC20 dopamine potentiation; potentiation, % at 10 µM; hit rate 0.34% among 340,000; AID 485347, 2010;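 active = potentiation over 3 SD above the plate norm, cut at about 30% in these data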
Target sequence (P14416 whole entry, looked up): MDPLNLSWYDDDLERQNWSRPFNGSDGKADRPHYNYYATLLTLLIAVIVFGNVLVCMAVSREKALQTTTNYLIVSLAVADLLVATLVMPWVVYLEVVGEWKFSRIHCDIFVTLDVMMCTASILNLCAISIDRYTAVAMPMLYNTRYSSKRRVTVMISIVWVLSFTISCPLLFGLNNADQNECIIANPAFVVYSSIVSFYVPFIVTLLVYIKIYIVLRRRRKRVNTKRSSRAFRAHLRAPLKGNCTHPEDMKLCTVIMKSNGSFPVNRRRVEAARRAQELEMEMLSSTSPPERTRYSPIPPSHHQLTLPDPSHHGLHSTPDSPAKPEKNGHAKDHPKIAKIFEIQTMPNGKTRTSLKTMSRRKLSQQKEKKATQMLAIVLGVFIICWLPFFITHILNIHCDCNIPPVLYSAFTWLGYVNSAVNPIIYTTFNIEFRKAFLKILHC
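Cells plated with tetracycline inducer and held overnight at 30 C; calcium dye loaded 30–90 min at room temperature; baseline taken, compound added and read 180 s; EC20 dopamine then added and read 180 s.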
D2 PAM-2: Beta-Arrestin HTS for Positive Allosteric Modulators of the Human D2 Dopamine Receptor: Potentiators. hit rate 0.23% among 360,000. DiscoveRx D2 beta-arrestin cells, luminescence, 90 min; 100% = 57 uM dopamine signal. AID 624464, 2012. potentiation, % (concentration not given with the values). D(2) dopamine receptor (Homo sapiens), P14416; in the data active = potentiation above about 50%; inconclusive = mostly about 30% to 49%
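D2 cells co-treated with compound plus 50 nM dopamine (EC20) for 90 min at 37 deg C to detect potentiation. Beta-arrestin recruitment was read as enzyme-fragment luminescence after 1 h at ambient temperature. Full response was set by 57 uM dopamine.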
D2 antagonist: HTS Assay for Allosteric Antagonists of the Human D2 Dopamine Receptor: Primary Screen for Antagonists; D(2) dopamine receptor (Homo sapiens), P14416; HEK293 TREx D2 cells, calcium flux, dopamine EC80; inhibition, % at 10 µM; hit rate 2% among 340,000; AID 485344, 2010; in the data active = inhibition above about 30%; inactive = below that, where a call was filed
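Measurement of antagonist activity uses fluorescent calcium dye in inducible HEK293 T-REx D2 cells: 10 s baseline, compound addition with 180 s read, EC80 dopamine addition with a further 180 s read.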
D2 ag-1: Beta-Arrestin HTS for Positive Allosteric Modulators of the Human D2 Dopamine Receptor: Agonists; D(2) dopamine receptor (Homo sapiens), P14416; DiscoveRx PathHunter D2 beta-arrestin, luminescence, 90 min; 100% = 57 uM dopamine signal; activation, % (no concentration beside the values); hit rate 0.084% among 360,000; in the data active = activation above about 40%; inconclusive = between about 15% and that limit
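Agonist mode: compounds alone added to overnight-plated D2 PathHunter cells for 90 min at 37 C, with 57 uM final dopamine (EC100) defining full response. Beta-arrestin recruitment detected by chemiluminescent reagent, read after 1 h at ambient temperature.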
D2 ag-2: HTS Assay for Allosteric Agonists of the Human D2 Dopamine Receptor: Primary Screen for Agonists. hit rate 0.53% among 340,000. D(2) dopamine receptor (Homo sapiens), P14416. HEK293 T-REx D2 cells, calcium flux agonist mode. activation, % at 2 µM;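 active = activation over 3 SD above normal in the single-dose calcium agonist read, cut at about 30% in these data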
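HEK293 Trex D2 cells, tetracycline-induced, o/n 30 C 5% CO2; no-wash Ca dye, RT 30–90 min; 10-cycle baseline, 23 nl cpd added, kinetic Ca read 180 s; agonist hits = positive Ca response.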
Of the large screens only hits and unclear results are named; the others gave an inactive call.

COc1ccc(/C=C/C(=O)NCC(=O)N/N=C/c2cc(Br)ccc2OC)cc1	D2 antagonist 69
Cc1cccc(C)c1OCCN1C(=O)NC(C)(c2ccccc2)C1=O (stereo not drawn)	D2 PAM-1 39
OCc1ccccc1OCCCN1CCC(Cc2ccccc2)CC1	D2 antagonist 41
COc1cc(C(C)=O)ccc1OCCN1CCC(Cc2ccccc2)CC1	none
CCc1cccc(C)c1NC(=O)c1cn2c3c(ccc(Cl)c3c1=O)OC(C)C2 (stereo not drawn)	none (no result: D2 PAM-2, D2 antagonist, D2 ag-1)
COc1ccc(S(=O)(=O)N2CCN(c3ccccc3)CC2)cc1OC	none (no result: D2 PAM-1, D2 antagonist, D2 ag-2)
CC(=O)N1c2ccc(S(=O)(=O)NCCC(=O)Nc3ccc(C)cc3Br)cc2CC1C (stereo not drawn)	none (no result: D2 PAM-2, D2 antagonist, D2 ag-1)
COc1ccccc1C(=O)Nc1ccc(N2CCN(Cc3ccccc3)CC2)cc1	none
COc1ccc(C(=O)[C@H]2[C@H]3C(=O)N(c4ccccc4)C(=O)[C@H]3C3C=CC=NN32)cc1 (stereo partly drawn)	D2 antagonist 43.1
CC(C)OP(=O)(OC(C)C)C(Nc1cccc(C(=O)O)c1)c1ccccc1 (stereo not drawn)	none
COc1cc(NC(=O)CC2C(=O)N(c3cccc(C)c3)C(=O)N2Cc2ccco2)cc(OC)c1 (stereo not drawn)	none (no result: D2 PAM-2, D2 antagonist, D2 ag-1)
Cc1cc(Br)ccc1NS(=O)(=O)c1c(C)[nH]c(=O)[nH]c1=O	none
COc1ccc(NC(=O)CSc2nc3ccccc3nc2N2CCC(C)CC2)cc1	none (no result: D2 PAM-2, D2 antagonist, D2 ag-1)
Cc1cc(C(C)(C)C)cc(C)c1CC1=NCCN1	D2 antagonist 50
Cc1ccc(C(c2cc(Cl)c3cccnc3c2O)N2CCN(C)CC2)cc1 (stereo not drawn)	D2 antagonist 38.6
CCn1cc(/C=N/NC(=O)c2cc3c(ccc4ccccc43)o2)c2ccccc21	D2 PAM-1 35, D2 PAM-2 inconclusive
Cc1ccc(S(=O)(=O)Nc2ccc3c(c2)nc(CCN2CCOCC2)n3C)cc1	none
CCOC(=O)C1(CC2CC2)CCN(Cc2cn(C)c3ccccc23)CC1	D2 antagonist 30
COCCCNC(=O)c1cccc2c(-c3cccc(C(N)=O)c3)coc12	none (no result: D2 PAM-1, D2 antagonist, D2 ag-2)
COc1ccccc1N1CCN(C(=O)C2CCN(C(=O)c3ccccc3Cl)CC2)CC1	none
CCOC(=O)N1CCN(C(=O)c2ccc3nc(N4CCCCC4)sc3c2)CC1	none
COc1cc(C2=NOC(C(=O)Nc3ccc4c(c3)OCO4)C2)cc(OC)c1OC (stereo not drawn)	none
COC(CNC(=S)Nc1ccc([N+](=O)[O-])cc1)OC	D2 antagonist 35
COc1ccccc1N1CCN(C(=O)C2CCN(S(=O)(=O)c3ccc4c(c3)CC(C)N4C(C)=O)CC2)CC1 (stereo not drawn)	none
Cc1ccccc1NC(=O)Cn1nc(C)n2cccc2c1=O	none
COc1ccc(CCNCc2ccc3c(c2)n(C)c(=O)n3C)cc1OC	none (no result: D2 PAM-2, D2 antagonist, D2 ag-1, D2 ag-2)
COCCCn1c(=O)c2sccc2n(Cc2cccc(C)c2)c1=O	D2 antagonist 41
COc1ccc(N2CCN(c3cncc(C)n3)CC2)cc1	none (no result: D2 PAM-1, D2 antagonist, D2 ag-2)
NC(COCc1ccccc1)c1csc(NC(=O)Nc2cccc(C(F)(F)F)c2)n1 (stereo not drawn)	D2 ag-1 inconclusive (no result: D2 PAM-1, D2 antagonist, D2 ag-2)
CC(C)(C)c1ccc(Oc2ccc(NC(=O)c3cccs3)cn2)cc1	D2 PAM-1 30.8
CCOc1ccccc1CNC(=O)c1cc(-c2ccc(OC)cc2)nc2ccc(C(C)C)cc12	none (no result: D2 PAM-2, D2 antagonist, D2 ag-1)
Cc1ccc2c(cnn2C(=O)CCCC(=O)NCc2ccc(Cl)cc2)c1	none
Nc1ccccc1-c1nnn(CC(=O)N2CCCc3ccccc32)n1	none (no result: D2 antagonist, D2 ag-2)
Cc1ccc(CN2CCN(Cc3cccc4c3OCO4)CC2CCO)cc1 (stereo not drawn)	D2 antagonist 88
Cc1ccc(C(=O)Nc2ccc3c(c2)OCO3)cc1NC(=O)c1ccco1	D2 antagonist 48
Cc1ccc(NC(=O)CN2C(=O)c3ccccc3S2(=O)=O)cc1C	none
CC(C)OCc1cc(CN2CCN(c3cccc(C(F)(F)F)c3)CC2)c(O)c2ncccc12	none (no result: D2 PAM-2, D2 antagonist, D2 ag-1)
CC1CCC2(CC1)NC(=O)c1ccccc1O2 (stereo not drawn)	D2 PAM-1 32
CCOCCCN(C)C1CCN(C(=O)c2oc3ccccc3c2NC(=O)COc2ccc(F)cc2)CC1	D2 antagonist 50
O=C(c1cc(COc2ccc(F)cc2Cl)on1)N1CC[C@@H]2CCCC[C@H]2C1	none
COc1cc(C2C(C#N)=C(N)Oc3n[nH]c(-c4cccnc4)c32)ccc1OCC(N)=O (stereo not drawn)	D2 antagonist 30
O=C(Nc1cc(-c2ccccc2)cs1)c1ccco1	D2 antagonist 31
Cc1c(NC2=C(Cl)C(=O)N(c3ccccc3)C2=O)c(=O)n(-c2ccccc2)n1C	D2 antagonist 38
Cc1ccc(CCNC(=O)c2ccc(CS(=O)(=O)c3ccccc3C)o2)cc1	D2 PAM-1 47.1
CN(C)S(=O)(=O)c1cccc(NC(=O)CCSc2ccc(Cl)cc2)c1	D2 antagonist 33
CN(C)S(=O)(=O)c1cccc(NC(=O)COC(=O)c2ccc([N+](=O)[O-])o2)c1	D2 PAM-2 78
CN(C)c1ccc(S(=O)(=O)NCC(=O)NCCOc2ccccc2F)cc1[N+](=O)[O-]	none
CCOC(=O)Cn1c(=O)c2c(nc(N3CCOCC3)n2C)n(C)c1=O	D2 antagonist 39
COc1ccccc1C1CCN(Cc2ccc(Cl)c(Cl)c2)CC1	D2 antagonist 84
COc1ccc(NC(=O)C2CCCN(c3c4c(nc5ncnn35)CCC4)C2)cc1 (stereo not drawn)	none
O=C(NNC(=O)c1ccccc1Br)c1ccccc1Cl	none
Cc1ccc2c(c1Br)/C(=N/N1C(=O)c3ccccc3C1=O)C(=O)N2	none
CC(C)N(C(=O)/C=C/c1cccc([N+](=O)[O-])c1)C(C)C	none
Cc1ccccc1OC(=O)CSc1nnc(-c2cccs2)o1	none (no result: D2 PAM-2, D2 antagonist, D2 ag-1)
C=CCn1c(C)cc(C(=O)CSc2nnc(-c3cccc(S(=O)(=O)N(CC)CC)c3)o2)c1C	D2 PAM-1 39
COc1cccc(CC2(CO)CCN(Cc3ccc4cccc(F)c4n3)CC2)c1	D2 antagonist 62
CCOc1ccc(CCNC(=O)CCCc2nnc3n(CCCOC)c(=O)c4sccc4n23)cc1	none (no result: D2 PAM-2, D2 antagonist, D2 ag-1)
CC(C)CCn1c(O)c(N=NC(=O)c2ccco2)c2ccccc21	D2 antagonist 31.3
O=C(N/N=C/c1cccc(Br)c1)C1CC(=O)N(c2ccccc2)C1 (stereo not drawn)	D2 antagonist 35
CCOC(=O)CN1C(=O)C(Sc2n[nH]c(-c3ccc(C)cc3)n2)CCc2ccccc21 (stereo not drawn)	D2 antagonist 61
OCCN1CCN(c2ncnc3nc[nH]c23)CC1	D2 antagonist 34
Cc1ccccc1C(=O)NC(=S)Nc1ccccc1C(F)(F)F	D2 antagonist 50
C/C=C(/C)C(=O)Nc1cccc(C2=NOC3(C2)C[C@@H](C(N)=O)N(C(=O)CC)C3)c1 (stereo partly drawn)	D2 antagonist 43.4
Cc1cccc(C)c1NC(=O)CNC(=O)CN1C(=O)NC2(CCc3ccccc32)C1=O (stereo not drawn)	D2 antagonist 33
